In PubChem BioAssay (NCI):
Where “and” joins values, the source holds several entries; their conditions need not be identical. Equal values may be shown once. About 83,000 compounds went through this panel and 20% of them were active in at least one assay; those are over-represented in the sample as a whole.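 Note: values are percent growth. 100 is the growth of untreated cells, values between 100 and 0 indicate rising inhibition; between -100 and 0 indicates cell death.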 Unmarked numbers belong to inactive results. Calls of active or inactive are those of the source. The calls were made as follows: active = growth percent below 10; inactive = the rest.

System: MDA-MB-468 breast
Assay: NCI-60 one-dose screen, 48 h (100 = growth as untreated, 0 = no growth, -100 = all killed)
Details: 10 µM unless noted

For COc1cc2c(cc1OC)C(Sc1ccc(F)cc1)c1c(nc(N)c(C#N)c1N)O2 (stereo unspecified), the growth was -56.4% (active).
CC(C)CC1C(=O)N2CCC[C@H]2C2(O)O[C@](NC(=O)C3C=C4c5cccc6[nH]c(Br)c(c56)C[C@H]4N(C)C3)(C(C)C)C(=O)N12 (stereo partly specified) was tested, and the growth was 20.3%.
In the case of O=C(CCCCCCSc1nc(-c2ccc(Cl)cc2)cc(-c2ccc(Cl)cc2)n1)NO, the growth is reported as 32.6%.
CCCCCCCCCCCCCCCCCC1=NC(C)(C)CN1CC(C)O (stereo unspecified) showed a growth of 115%.
Work on Nc1ccn(C2CC(O)C(CO)O2)c(=O)n1 (stereo unspecified) yielded a growth of 103%.
Compound O=C1/C(=C/c2ccccc2Br)COc2ccc(O)c(O)c21 has a growth of 19.2%.
In the case of O=C1C=C(SCCO)C(=O)c2ccccc21, the growth is reported as -42.6% (active).
For C[C@@H]1O[C@@H](O[C@@H]2C[C@H](c3ccc4c(c3O)C(=O)C3=C(C4=O)[C@@]4(O)C(=O)C[C@](C)(O)C[C@@]4(O)C=C3)O[C@H](C)[C@H]2O)C[C@H](O)[C@@H]1O, the growth was 106%.
With Nc1nc(Nc2ccc(OCc3cccc(F)c3)cc2)c2c(n1)[nH]c1ccc(O)cc12 the growth was -17.2% (active).
In the case of C=CCn1c(SCC(=O)Nc2cccc(C(=O)/C=C/c3ccccc3)c2)nc2ccccc2c1=O, the growth is reported as 78.9%.
Compound CCCCCCCCCCCCCCCC(=O)OC1[C@@H](OC(=O)CCCCCCCCCCCCCCC)[C@@H](C(=O)N[C@@H](CCCCN)C(=O)OC)O[C@H]1n1cnc2c(=O)[nH]c(NC(=O)C(C)C)nc21 (stereo partly specified) has a growth of 83.1%.
With O=C1Nc2ccccc2/C1=C/c1cn(CC(O)Cn2cc(/C=C3\C(=O)Nc4ccccc43)c3ccccc32)c2ccccc12 (stereo unspecified) the growth was -84.8% (active).
Work on O=c1[nH]cnc2c1C(c1ccc(Br)cc1)c1sc3c(F)cccc3c1O2 (stereo unspecified) yielded a growth of 105%.
Cc1cc(C)c(N2C(=O)CC(Nc3ccc(Cl)cc3Cl)C2=O)c(C)c1 (stereo unspecified) gave a growth of 96.1%.
Work on Cc1cc(NN=C(c2ccc(O)cc2)c2ccc(O)cc2)c([N+](=O)[O-])cc1[N+](=O)[O-] yielded a growth of 92.8%.
In the case of N/C(=N\C(N)=N\c1nc2ccccc2s1)c1ccc(C(F)(F)F)cc1, the growth is reported as 107%.
C=CCn1c(C)nc2cc(Nc3nc(N4CCCC4)nc4nc[nH]c34)ccc21 showed a growth of 51.1%.
With COc1ccc(-c2cc(C(=O)N=Nc3c(O)[nH]c4ccccc34)c3ccccc3n2)cc1OC the growth was 92.3%.
In the case of CC1CCC2C(C)(C)C3CC12CC1OC13C (stereo unspecified), the growth is reported as 99.8%.
In the case of Cc1ccc2cccc(Oc3ccc(Nc4ncnc5onc(-c6ccccc6)c45)cc3)c2n1, the growth is reported as 86.8%.
Work on CC(=O)O[C@H]1CC2CCC3C(CC[C@@]4(C)C3C[C@H]([N+]3(C)CCCCC3)[C@@H]4OC(C)=O)[C@@]2(C)C[C@@H]1N1CCCCC1 (stereo partly specified) yielded a growth of 106%.
For CCNNC(=O)[C@@H]1[C@H](c2cc(OC)c(OC)c(OC)c2)c2cc3c(cc2[C@H](O)[C@H]1CO)OCO3, the growth was 7.05% (active).
For CCCCNC(=O)Oc1ccc(/C(=C(\C)c2ccccc2)c2ccc(OCCN3CCCCC3)cc2)cc1, the growth was 66.8%.
For Cc1cc(N)c2cc(NC(=O)/C=C\c3ccccc3Cl)ccc2n1, the growth was -81.1% (active).
For O=C(NCOC(O)C(Cl)(Cl)Cl)NCOC(O)C(Cl)(Cl)Cl (stereo unspecified), the growth was 106%.
O=[N+]([O-])c1ccc(N/N=C/C2CCCCCC2)c([N+](=O)[O-])c1 was tested, and the growth was 86.4%.
CCCCNC(=O)NS(=O)(=O)Cc1ccccc1 was tested, and the growth was 112%.
Compound O=C1c2cc(I)ccc2Oc2cc([N+](=O)[O-])ccc2N1c1ccc(Cl)cc1F has a growth of 96.2%.
N#Cc1c(Nc2ccccc2)nn2cc(-c3nc4ccccc4s3)c(N)nc12 gave a growth of 73.8%.
Nc1nc(Nc2ccccc2SSc2ccccc2Nc2nc(N)nc(-c3cccc(Br)c3)n2)nc(-c2cccc(Br)c2)n1 showed a growth of 95.4%.
For CCc1c(Nc2ccccc2C)nc(N)[nH]c1=O, the growth was 105%.
Cc1nc2cc(NC(=O)CN3CCN(CCN4C(=O)c5cccc6cccc(c56)C4=O)CC3)ccc2s1 was tested, and the growth was 38.2%.
CCOc1ccc(/C=N/Nc2cc(C)nc3ccc(Cl)cc23)cc1 was tested, and the growth was -9.24% (active).
In the case of Oc1ccc(CN2CCC(N3CCOCC3)CC2)c2cccnc12, the growth is reported as 36.6%.
Work on CN(C)C(=O)OCc1ccc2c(Cl)cc(Cl)c(O)c2n1 yielded a growth of 27%.
CN1CCN(CC(=O)N(C)c2ccc(N=C(c3ccccc3)c3c(O)[nH]c4ccc([N+](=O)[O-])cc34)cc2)CC1 showed a growth of 87.8%.
C/C(=C(/c1ccc(Cl)cc1)c1ccc(OCCN)cc1)c1ccc(C)cc1 showed a growth of 108%.
With CC(=O)NC(Cc1ccccc1)C(=O)Oc1ccc2ccccc2c1 (stereo unspecified) the growth was 107% and 119%.
With N#Cc1c(-c2ccccc2)cc(-c2ccccc2)n(CCCC(=O)NO)c1=O the growth was 33.3%.
CCOC(=O)c1cc(C(=O)c2cc(OC)c(OC)c(OC)c2)n2nc(C)ccc12 was tested, and the growth was 37.4%.
Compound Oc1cccc(Nc2nccc(-c3ccc4ccccc4c3)n2)c1 has a growth of 15.6%.
With O=C(O)CCC(=O)OC[C@@H](NC(=O)C(Cl)Cl)[C@H](O)c1ccc([N+](=O)[O-])cc1 the growth was 95.5%.
O=C(O)C(O)c1ccccc1 (stereo unspecified) was tested, and the growth was 100%.
COc1ccc2c(c1)c(-c1noc(C(=O)c3cn(C)c4ccc(Br)cc34)n1)cn2C showed a growth of 120%.
Work on CC(=O)C(C)Cc1cc2c(cc1C)C(C)(C)CCC2(C)C (stereo unspecified) yielded a growth of 97.6%.
In the case of Cn1c(SCC(=O)c2ccc(F)cc2)nc2ccccc2c1=O, the growth is reported as 79.4%.
